Experimental data published in PubChem BioAssay (Tox21).
Records with an inconclusive call do not appear. The source made the active and inactive calls. Unless noted, calls follow the shape of the dose curve; as a rule, active = well fitted curve in the direction sought with a large enough effect in the repeat runs; inconclusive = weak or mixed curves; inactive = no such curve, though single readings can be large; an effect the other way counts as inactive or inconclusive.

What was measured:
[1] = qHTS assay to identify small molecule agonists of the vitamin D receptor (VDR) signaling pathway - cell viability counter screen (AID 743224); also: series mostly up to about 63 µM; % is scaled to controls: 0 for no effect and ±100 for the full control effect; nearly all actives have a fitted effect of over 50% in size
How it was run: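 VDR-bla cells were preincubated 4 h at 37C/5% CO2, then exposed to compounds for 16 h. After the 2 h room-temperature bla FRET read, CellTiter-Glo was added to the same wells and luminescence read after 30 min.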

[2] = qHTS assay to identify small molecule antagonists of the vitamin D receptor (VDR) signaling pathway - cell viability counter screen (AID 743225); also: % is scaled to controls: 0 for no effect and ±100 for the full control effect; nearly all actives have a fitted effect of over 50% in size
How it was run: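 Read-out: CellTiter-Glo luminescence measured 30 min after reagent addition at room temperature. Cells were VDR-bla HEK 293T exposed 16 h at 37C, 5% CO2, to compound with 3 nM final calcitriol agonist.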

[3] = qHTS assay to identify small molecule agonists of the NFkB signaling pathway - cell viability counter screen (AID 1159515; calls by dose curve; also: series mostly up to about 61 µM; % is scaled to controls: 0 for no effect and ±100 for the full control effect; nearly all actives have a fitted effect of over 55% in size)
How it was run: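 NFkB-bla ME-180 cells, 2,000/well, were plated overnight at 37 C, 5% CO2, then exposed to compounds in DMSO for 5 hr. After the bla FRET read, CellTiter-Glo was added to the same wells; luminescence was read after 30 min at room temperature.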

[4] = qHTS assay to identify small molecule agonists of the endoplasmic reticulum stress response signaling pathway (AID 1159516; active = well fitted activation curve with a large enough effect in the signal ratio in the repeat runs, not every such curve was filed as active; the % refers to the signal ratio; also: % is scaled to controls: 0 for no effect and ±100 for the full control effect)
How it was run: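 CellSensor ESRE-bla HeLa cells, carrying a beta-lactamase reporter driven by the ER stress response element, were plated overnight and exposed to compounds for 5 hr at 37 C. Reporter activity was read as FRET substrate fluorescence after 2 hr at room temperature.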

[5] = qHTS assay to identify small molecule agonists of the endoplasmic reticulum stress response signaling pathway - cell viability counter screen (AID 1159517; calls by dose curve; also: series mostly up to about 61 µM; % is scaled to controls: 0 for no effect and ±100 for the full control effect; nearly all actives have a fitted effect of over 50% in size)
How it was run: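 CellTiter-Glo was added to wells already read for beta-lactamase FRET, and luminescence was recorded 30 min later. Cells: ESRE-bla HeLa, 1,500 per well, compound exposure 5 hr at 37 C.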

[6] = qHTS assay to identify small molecule antagonists of the retinoid-related orphan receptor gamma (ROR-gamma) signaling pathway - cell viability counter screen (AID 1159520); also: % is scaled to controls: 0 for no effect and ±100 for the full control effect; nearly all actives have a fitted effect of over 50% in size
How it was run: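 Tet-on ROR gamma CHO cells (1,000/well) were plated 4 hr, given compounds in DMSO for 2 hr at 37 C, then induced with 1 uM final doxycycline for 16 hr. Viability was read as ATP by CellTiter-Glo luminescence after 30 min.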

[7] = qHTS assay to identify small molecule agonists of the AP-1 signaling pathway - cell viability counter screen (AID 1159525; calls by dose curve; also: nearly all actives have a fitted effect of over 55% in size)
How it was run: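 ME-180 AP-1-bla, 2500 cells/well, Opti-MEM + 0.5% dialyzed FBS; overnight 37 °C; cpd 15-pt titration, 5 h 37 °C; CellTiter-Glo 30 min RT; luminescence read; normalised to TOAB and DMSO controls.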

[8] = qHTS assay to identify small molecule agonists of the AP-1 signaling pathway (AID 1159526; calls by dose curve; also: % is scaled to controls: 0 for no effect and ±100 for the full control effect)
[9] = qHTS assay to identify small molecule agonists of the RXR signaling pathway - cell viability counter screen (AID 1159529)
How it was run: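 HEK 293T RXRa-bla cells, 2% CS-FBS; 5 h settle; cpd 16 h 37 C, 5% CO2; CellTiter-Glo 30 min RT, luminescence. Tetraoctyl ammonium bromide as positive control.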

[10] = qHTS assay to identify small molecule antagonists of the retinoid acid receptor (RAR) signaling pathway - cell viability counter screen (AID 1159551); also: % is scaled to controls: 0 for no effect and ±100 for the full control effect; nearly all actives have a fitted effect of over 35% in size
How it was run: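 C3RL4 cells were seeded overnight at 37 C, then treated with compounds plus 1 uM (final) retinol for 6 h at 37 C. Viability was read as ATP by CellTiter-Glo luminescence after 30 min at room temperature.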

[11] = qHTS assay to identify small molecule antagonists of the retinoic acid receptor (RAR) signaling pathway (AID 1159552)
How it was run: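 Cells of the C3RL4 line were seeded, incubated overnight, then dosed with compounds in DMSO followed immediately by retinol (1 uM final). Six hours later luciferase detection reagent went in; signal was measured after 30 min at RT.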

[12] = qHTS assay to identify small molecule agonists of the retinoic acid receptor (RAR) signaling pathway (AID 1159553); also: % is scaled to controls: 0 for no effect and ±100 for the full control effect
How it was run: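 C3RL4 cells carrying a RARE luciferase reporter were plated overnight at 37 C, then exposed to compounds in DMSO for 6 hr at 37 C and 5% CO2. Luminescence was read 30 min after luciferase reagent addition at room temperature.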

[13] = molecular target: Retinoic acid receptor RXR-alpha (Homo sapiens) (UniProt P19793); assay: qHTS assay to identify small molecule agonists of the RXR signaling pathway (AID 1159527; calls by dose curve; also: % is scaled to controls: 0 for no effect and ±100 for the full control effect; nearly all actives have a fitted effect of over 35% in size)
How it was run: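 Read-out: beta-lactamase FRET ratio (405 nm excitation, 460 and 530 nm emission) after 2 hr substrate loading at room temperature. Cells were RXR-alpha-UAS-bla HEK 293T treated with compounds for 16 hr in 2% charcoal-stripped FBS medium.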

[14] = qHTS assay to identify small molecule antagonists of the estrogen related receptor (ERR) signaling pathway - cell viability counter screen (AID 1224818);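 also: series mostly up to about 46 µM; viability measured after 17.5 h of compound exposure; % is scaled to controls: 0 for no effect and ±100 for the full control effect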
How it was run: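 ERR reporter cells plated 6 h at 37 C/5% CO2, then compounds in DMSO pin-transferred and incubated 17.5 h at 37 C. Viability read as CellTiter-Fluor fluorescence after 30 min at 37 C.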

[15] = qHTS assay to identify small molecule antagonists of the estrogen related receptor (ERR) signaling pathway (AID 1224819)
How it was run: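 ERR reporter cells were plated at 2,000 cells/well and left 6 h at 37 C/5% CO2 before pin-tool transfer of compounds in DMSO. After 18 h at 37 C, One-Glo was added and luminescence was read 30 min later at room temperature.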

[16] = qHTS assay to identify small molecule agonists of the estrogen related receptor (ERR) signaling pathway (AID 1224820); also: % is scaled to controls: 0 for no effect and ±100 for the full control effect
How it was run: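 ERR reporter cell line (from NTP), 2,000 cells/well, incubated 6 h before compound addition, then 18 h at 37 C. Luminescence measured 30 min after One-Glo reagent at room temperature.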

[17] = system: estrogen-related receptor alpha (ERRalpha) with PGC-1alpha coactivator, human; assay: qHTS assay to identify small molecule antagonists of the estrogen related receptor signaling pathway with the pleiotropic PPARgamma coactivator (PGC) (AID 1224821; calls by dose curve)
How it was run: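 PGC/ERR reporter cell line, plated 6 h before compound addition, then exposed 18 h at 37 °C. Luciferase activity read by luminescence 30 min after One-Glo addition; decrease indicates antagonism.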

[18] = qHTS assay to identify small molecule agonists of the estrogen related receptor signaling pathway with the pleiotropic PPARgamma coactivator (PGC) (AID 1224823); also: % is scaled to controls: 0 for no effect and ±100 for the full control effect
How it was run: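 PGC/ERR reporter cells seeded 6 h, then exposed to compounds (23 nL in DMSO) for 18 h at 37 C. One-Glo luciferase luminescence read after 30 min at room temperature.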

Chain of Retinoic acid receptor RXR-alpha (Homo sapiens) (P19793 whole entry, looked up): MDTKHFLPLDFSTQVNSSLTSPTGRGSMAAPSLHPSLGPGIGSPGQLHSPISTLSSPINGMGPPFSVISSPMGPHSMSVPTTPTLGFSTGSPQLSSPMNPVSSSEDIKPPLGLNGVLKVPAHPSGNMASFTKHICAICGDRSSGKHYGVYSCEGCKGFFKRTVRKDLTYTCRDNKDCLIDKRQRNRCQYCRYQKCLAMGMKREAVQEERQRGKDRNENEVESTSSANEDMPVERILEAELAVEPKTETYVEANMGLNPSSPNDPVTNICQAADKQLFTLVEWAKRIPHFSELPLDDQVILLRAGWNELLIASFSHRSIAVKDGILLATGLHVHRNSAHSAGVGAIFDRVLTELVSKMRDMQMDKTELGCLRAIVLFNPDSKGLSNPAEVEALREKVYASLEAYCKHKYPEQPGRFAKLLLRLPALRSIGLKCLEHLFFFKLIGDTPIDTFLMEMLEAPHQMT

ClCCOCCOCCCl
inactive: Potency [1] | Potency [2] | Potency [3] | Potency [4] | Potency [5] | Potency [6] | Potency [7] | Potency [8] | Potency [9] | Potency [10] | Potency [11] | Potency [12]

CCOc1ccc(O)cc1
inactive: Potency [3] | Potency [4] | Potency [5] | Potency [6] | Potency [7] | Potency [8] | Potency [13] | Potency [9] | Potency [11]

CCCCCCCCO[C@@H]1O[C@H](CO)[C@@H](O)[C@H](O)[C@H]1O
inactive: Potency [1] | Potency [2] | Potency [3] | Potency [4] | Potency [5] | Potency [6] | Potency [7] | Potency [8] | Potency [13] | Potency [9] | Potency [11] | Potency [12]

O=C1c2ccccc2S(=O)(=O)N1CCCCN1CCN(c2ncccn2)CC1
inactive: Potency [1] | Potency [2] | Potency [3] | Potency [4] | Potency [5] | Potency [6] | Potency [7] | Potency [8] | Potency [9] | Potency [10] | Potency [11] | Potency [12]

Cc1cc(C(=O)O)ccc1[N+](=O)[O-]
inactive: Potency [1] | Potency [2] | Potency [3] | Potency [4] | Potency [5] | Potency [6] | Potency [7] | Potency [8] | Potency [13] | Potency [9] | Potency [10] | Potency [11] | Potency [12]

O=C(NCC1CN(c2ccc(N3CCOCC3=O)cc2)C(=O)O1)c1ccc(Cl)s1 (stereo unspecified)
inactive: Potency [1] | Potency [2] | Potency [3] | Potency [4] | Potency [5] | Potency [6] | Potency [7] | Potency [8] | Potency [13] | Potency [11] | Potency [12]

CN1Cc2cc(C(=O)N3CCC(C4CCNCC4)CC3)ccc2NC(CC(=O)O)C1=O (stereo unspecified)
inactive: Potency [1] | Potency [2] | Potency [3] | Potency [4] | Potency [5] | Potency [6] | Potency [7] | Potency [8] | Potency [13] | Potency [9]

CCOc1ccc(N=Nc2ccc(/C=C/c3ccc(N=Nc4ccc(OCC)cc4)cc3S(=O)(=O)O)c(S(=O)(=O)O)c2)cc1
inactive: Potency [1] | Potency [2] | Potency [3] | Potency [4] | Potency [5] | Potency [6] | Potency [7] | Potency [8] | Potency [9] | Potency [10] | Potency [11] | Potency [12]

CC1=CC=C(C(C)C)CC1
inactive: Potency [1] | Potency [2] | Potency [3] | Potency [4] | Potency [5] | Potency [6] | Potency [7] | Potency [8] | Potency [9] | Potency [10]

C[C@@H](c1ncncc1F)C(O)(Cn1cncn1)c1ccc(F)cc1F (stereo partly specified)
inactive: Potency [1] | Potency [2] | Potency [3] | Potency [4] | Potency [5] | Potency [6] | Potency [8] | Potency [13] | Potency [9] | Potency [10] | Potency [11] | Potency [12]

CCCCc1nc2cccnc2n1Cc1ccc(-c2ccccc2-c2nnn[nH]2)cc1
inactive: Potency [1] | Potency [2] | Potency [3] | Potency [4] | Potency [5] | Potency [6] | Potency [7] | Potency [8] | Potency [9] | Potency [10]

CN(C)CCN(Cc1ccc(Cl)cc1)c1ccccn1
inactive: Potency [2] | Potency [3] | Potency [4] | Potency [5] | Potency [6] | Potency [7] | Potency [10] | Potency [11] | Potency [12]

OCCN1CCN(CCCN2c3ccccc3C=Cc3ccccc32)CC1
inactive: Potency [1] | Potency [2] | Potency [3] | Potency [4] | Potency [5] | Potency [6] | Potency [7] | Potency [8] | Potency [10] | Potency [11] | Potency [12]

COc1ccc(C)cc1[N+](=O)[O-]
inactive: Potency [1] | Potency [2] | Potency [3] | Potency [4] | Potency [5] | Potency [6] | Potency [7] | Potency [8] | Potency [9] | Potency [11] | Potency [12]

CN1C[C@H]2c3ccccc3Oc3ccc(Cl)cc3[C@@H]2C1
inactive: Potency [1] | Potency [2] | Potency [3] | Potency [4] | Potency [5] | Potency [6] | Potency [7] | Potency [13] | Potency [9] | Potency [10] | Potency [11] | Potency [12]

CCCCCCCCCCO[C@@H]1O[C@H](CO)[C@@H](O)[C@H](O)[C@H]1O
inactive: Potency [3] | Potency [4] | Potency [5] | Potency [6] | Potency [7] | Potency [8] | Potency [10] | Potency [11] | Potency [12]

C/C=C/C(=O)CC
inactive: activity change, negative = cytotoxicity [1] 7.61% [at 13.2 µM] | viability change, negative = cytotoxic [2] 1.57% [at 15.1 µM] | activity, negative = cytotoxic [3] 18.8% [at 15.1 µM] | activation [4] 0.579% [at 15.1 µM] | activity change, negative = cytotoxicity [5] 28.8% [at 15.1 µM] | activity, negative = cytotoxicity [6] 4.4% [at 19 µM] | viability change, negative = cytotoxic [7] -12.1% [at 15.8 µM] | activity change, negative = cytotoxicity [10] -1.29% [at 19 µM] | activity, negative = inhibition [11] 130% [at 19 µM]

O=C(NCCO[N+](=O)[O-])c1cccnc1
inactive: Potency [1] | Potency [2] | Potency [3] | Potency [4] | Potency [5] | Potency [6] | Potency [7] | Potency [13] | Potency [9] | Potency [10]

CN(C)CCCN1c2ccccc2Sc2ccccc21
inactive: Potency [3] | Potency [4] | Potency [5] | Potency [6] | Potency [7] | Potency [10] | Potency [12] | outcome [14] | Potency [15] | outcome [16] | Potency [17] | outcome [18]

CN(C)c1ccc(CCO)cc1
inactive: Potency [1] | Potency [2] | Potency [3] | Potency [4] | Potency [5] | Potency [6] | Potency [7] | Potency [9] | Potency [10] | Potency [12]

Clc1ccc(Cn2c(CN3CCCC3)nc3ccccc32)cc1
inactive: Potency [1] | Potency [3] | Potency [4] | Potency [5] | Potency [6] | Potency [7] | Potency [9] | Potency [10] | Potency [12] | outcome [14]
